Source: PubChem BioAssay
ALOX12 inh: ALOX12 (human) lipoxygenase inhibition; hit rate 1.1% among 580,000; P18054; purified 12hLO, xylenol orange hydroperoxide absorbance; Potency, µM (highest dose often 108 µM), for inactives: at the top dose activity change, negative = inhibition, most hits filed as inhibitors; also: potency is read from the fitted curve at half-maximal effect
Target sequence (P18054 whole entry, looked up): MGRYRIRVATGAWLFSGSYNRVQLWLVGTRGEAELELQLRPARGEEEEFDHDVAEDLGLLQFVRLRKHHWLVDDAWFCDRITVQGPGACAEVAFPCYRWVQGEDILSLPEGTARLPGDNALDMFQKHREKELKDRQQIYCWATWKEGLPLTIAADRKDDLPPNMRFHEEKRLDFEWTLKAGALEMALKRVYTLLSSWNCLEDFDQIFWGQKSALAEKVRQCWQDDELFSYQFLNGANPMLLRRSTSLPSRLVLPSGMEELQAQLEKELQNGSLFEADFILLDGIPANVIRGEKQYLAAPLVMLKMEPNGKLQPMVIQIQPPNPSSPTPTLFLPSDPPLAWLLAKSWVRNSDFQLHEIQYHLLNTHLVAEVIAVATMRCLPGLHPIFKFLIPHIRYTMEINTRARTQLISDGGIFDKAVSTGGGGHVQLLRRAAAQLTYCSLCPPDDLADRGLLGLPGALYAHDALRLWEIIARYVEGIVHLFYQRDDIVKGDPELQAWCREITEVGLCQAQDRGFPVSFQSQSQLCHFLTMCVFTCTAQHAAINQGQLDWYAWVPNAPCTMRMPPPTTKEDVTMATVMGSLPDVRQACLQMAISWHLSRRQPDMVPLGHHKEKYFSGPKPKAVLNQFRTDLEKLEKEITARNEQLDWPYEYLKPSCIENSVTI
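Purified human 12hLO at 150 nM in 25 mM Hepes, 0.01% Triton X-100, pH 7.0, preincubated 15 min at room temperature with compound. Reaction started with 40 uM arachidonic acid, 30 min at room temperature. Hydroperoxide measured by Fe-xylenol orange, 573/405 nm absorbance ratio.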
IL-1B inflam inh: blocks inflammasome-driven IL-1 beta release; THP-1 LPS/ATP IL-1B secretion, AlphaLISA, 16 h; stronger effect = lower value; activity change, % at 57.5 µM; hit rate 4.7% among 360,000; AID 743279; in the data active = activity change below about -50%; inconclusive = mostly about -30% to -49%
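THP-1 cells pretreated 1 hr with compounds (up to 57.5 uM final), then stimulated with LPS (250 ng/mL final) plus ATP (1.25 mM final); secreted IL-1B measured by AlphaLISA after 16 hr, decreased signal indicating inhibition.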
DT40 TDP1 CPT: growth inhibition of DT40 Tdp1-/-;hTDP1 cells with camptothecin (screen for TDP1 inhibitors) | Potency, µM (highest dose often 46.2 µM), for the others: top-dose activity change, negative = growth inhibition, actives largely listed as inhibitors | hit rate 12% among 420,000 | chicken DT40 Tdp1-/-;hTDP1 cells + 20 nM CPT, ATP luminescence, 48 h; also: potency is read from the fitted curve at half-maximal effect; nearly all actives have a fitted effect of over 55% in size
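Cell growth measured by CellTiter-Glo luminescence after a minimum 48 h, 37 C compound exposure with 20 nM CPT in Tdp1-knockout DT40 cells stably expressing hTDP1, seeded 400/well; qHTS titration format.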
HT1080 IDH1KD tx: kills HT-1080 cells with IDH1 knockdown; HT-1080 IDH1 knockdown viability, ATP luminescence, 48 h; AID 686971; hit rate 2% among 360,000; Potency, µM (top dose mostly 46.1 µM), inactives show top-dose activity, negative = toxicity, actives largely listed as cytotoxic;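 also: potency is read from the fitted curve at half-maximal effect; 0% = DMSO wells and -100% = cell-free medium wells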
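In this qHTS, HT-1080 cells depleted of IDH1 are exposed for 48 h at 37 °C to compound titrations. Toxicity is scored from CellTiter-Glo luminescence, with DMSO as full viability and medium alone as none.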
HT1080NT lethal: kills 2HG-producing HT-1080-NT fibrosarcoma cells; Potency, µM (doses to about 46.1 µM), without a hit: at the highest dose activity, negative = less viability, hits mostly cytotoxic; HT-1080-NT fibrosarcoma viability, CellTiter-Glo ATP luminescence, 48 h; hit rate 1.6% among 360,000;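 also: NT is the 2HG producing partner of a matched IDH1 knockdown line; potency is read from the fitted curve at half-maximal effect; 0% = DMSO-treated cells and -100% = media-only wells without cells; nearly all actives have a fitted effect of over 55% in size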
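Luminescent CellTiter-Glo readout after 48 hours of compound exposure at 37 degrees C defined viability of HT-1080-NT cells. Activity was normalized to DMSO wells and cell-free media wells; concentration-response curves were fitted and assigned curve classes.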
TDP1 cell noCPT: qHTS for Inhibitors of human tyrosyl-DNA phosphodiesterase 1 (TDP1): qHTS in cells in absence of CPT. hit rate 15% among 420,000. Potency, µM (doses to about 46.2 µM), without a hit: at the highest dose activity change, negative = growth inhibition, usual class: inhibitors. DT40 Tdp1-/- hTDP1 cells, no CPT, ATP luminescence, 48 h; also: potency is read from the fitted curve at half-maximal effect; nearly all actives have a fitted effect of over 55% in size
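Stably hTDP1-transfected Tdp1-null chicken DT40 cells were treated with library compounds minus camptothecin and grown for at least 48 hr at 37 °C, after which cellular ATP was quantified by luminescence.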
* hit, by the source's call; ? = inconclusive; / = no result shown; [ ] = remark or other dose. Only a selection was taken, and hits are over-represented in it overall. Unless noted, calls follow the shape of the dose curve; as a rule, active = well fitted curve in the direction sought with a large enough effect; inconclusive = small, poorly fitted or top-dose-only effect, or another doubt; inactive = no such curve, though single readings can be large; an effect the other way counts as inactive or inconclusive. Unless noted, % is scaled to controls: 0 for no effect and ±100 for the full control effect.

SMILES	ALOX12 inh	IL-1B inflam inh	DT40 TDP1 CPT	HT1080 IDH1KD tx	HT1080NT lethal	TDP1 cell noCPT
COc1ccc(C(=O)N(Cc2ccccc2)c2cccc(C)c2)cc1	44%	13	15µM*	-17%	-21%	?
Cc1ccc(-c2cc(C(=O)N3CCOCC3)c3ccccc3n2)cc1	0%	16	3%	-9%	-19%	-11%
COc1ccc(CNC(=O)C2CCN(C(=O)c3ccc(-n4ccc5ccccc54)s3)CC2)cc1	-10%	/	10µM*	/	/	13µM*
COc1ccc(C[C@@H]2OC3(C=CC(=O)C=C3)O[C@H]2Cc2ccc(OC)cc2)cc1	/	-77*	0.41µM*	1.3µM*	5.2µM*	0.37µM*
Cc1ccc(-n2ncc3c(N4CCCC4)ncnc32)c(C)c1	-1%	0	-3%	-3%	-2%	-8%
CC(C)n1c(O)c(N=NC(=O)Cn2ccc(C(F)(F)F)n2)c2ccccc21	11%	0	?	11%	-2%	8.2µM*
Cc1cc(O)c(C(=O)/C=C/c2ccc(C(C)C)cc2)c(=O)o1	?	-8	-21%	14%	5%	?
CCOC(=O)N1CCc2c(sc(NCc3sccc3C)c2C(=O)Nc2cc(OC)ccc2OC)C1	-23%	/	-4%	/	/	-23%
COc1ccccc1-c1cccc(CN)c1	12%[12.5 µM]	/	/	/	/	/
Clc1cc(Br)ccc1OCCn1ccnc1	0.71µM*	-2	0%	0%	6%	-27%
Cc1cccc(Nc2nc(-c3ccc(F)c(C)c3)cs2)n1	?	-25	?	-1%	-17%	?
c1ccc(-n2nnnc2Oc2cccc3cccnc23)cc1	18%	3	-15%	?	7.9µM*	-6%
Clc1ccccc1Cc1nc(-c2ccc(OC3CCNC3)cc2)no1 (stereo not drawn)	-3%	/	/	/	/	/
CCCCCn1c(CCNC(=O)c2cccc(C)c2)nc2ccccc21	-16%	/	21µM*	/	/	18µM*
O=C(CSc1ncnc2ccccc12)Nc1cccc(C(F)(F)F)c1	11%	/	/	/	/	/
O=C(COc1ncnc2ccc(Br)cc12)Nc1ccccc1	-9%	/	/	/	/	/
CN(Cc1ccccc1)C(=O)c1cccc(NC(=O)Cc2ccc(NC(=O)C3CCN(C(=O)C4CCC4)CC3)cc2)c1	-12%	-3	?	-2%	0%	23µM*
c1coc(CNCc2ccc3cc[nH]c3c2)c1	-23%	/	/	/	/	/
C/C(=N\NC(=O)c1ccc(C(C)(C)C)cc1)c1ccc(C)cc1C	55%	/	/	/	/	/
Cc1ccc(C(=O)N2CCC3(CCCN(C4CCOCC4)C3=O)C2)cc1F (stereo not drawn)	32%	/	/	/	/	/
NCc1cc(Br)ccc1OC(F)F	-17%	/	/	/	/	/
Cc1ccc(S(=O)(=O)/N=C2\C=C(Nc3ccc(O)cc3)C(=O)c3ccccc32)cc1	/	-97*	2.1µM*	23µM*	18µM*	2.9µM*
O=C(Nc1ccccc1Cl)c1cc(C2CCCCN2S(=O)(=O)c2ccc(F)cc2F)on1 (stereo not drawn)	0%	42	16µM*	-28%	1%	21µM*
COc1ccc(-c2nc(CC(=O)NC3CCN(Cc4ccccc4)CC3)cs2)cc1	56%	/	/	/	/	/
Cc1ccc(CN(Cc2ccco2)c2cnc(S(C)(=O)=O)nc2C(=O)Nc2ccc(Br)cc2)o1	-21%	/	18µM*	/	/	?
SMILES	ALOX12 inh	IL-1B inflam inh	DT40 TDP1 CPT	HT1080 IDH1KD tx	HT1080NT lethal	TDP1 cell noCPT
OCCNCCCOc1cccc(Cl)c1Cl	0%	/	0.19µM*	/	/	0.21µM*
COC(=O)c1ccccc1NC(=O)c1nc(-c2ccc(C)cc2)n2c1CCCCC2	0%	/	/	/	/	/
ClCc1csc(-c2ccccc2Cl)n1	?	-3	12µM*	-5%	-9%	18µM*
O=C(Cc1noc(C(=O)NCc2ccccc2Cl)n1)Nc1cccc2ncccc12	-2%	/	/	/	/	/
COc1cc(C(=O)Nc2ccc3c(c2)nc(C)n3C)cc(OC)c1OC	0%	41	4.1µM*	9.2µM*	6.5µM*	3.3µM*
COc1cc(C#N)cc(Cl)c1OCc1ccc(C#N)cc1	18%	/	/	/	/	/
O=C(Cn1c(=O)n(Cc2nc(-c3ccccc3)no2)c(=O)c2cc3c(cc21)OCO3)Nc1cccc(C(F)(F)F)c1	-1%	/	13µM*	/	/	9.2µM*
CCCCCCn1c(-c2ccco2)nc2oc3cc(OC)ccc3c(=O)c2c1=O	?	-14	?	13%	10%	21µM*
COCCN1CCC(N2CCN(S(=O)(=O)c3ccc(C)cc3C)CC2)C1=O (stereo not drawn)	47%	/	/	/	/	/
CC1(C(=O)Nc2cccc3cccnc23)CCN1C(=O)Cc1ccc(Cl)cc1Cl (stereo not drawn)	?	-22	21µM*	-18%	-15%	21µM*
Cc1ccc(Cn2c(=N)n(CC(O)c3ccco3)c3ccccc32)cc1 (stereo not drawn)	0%	-74*	-84%	?	?	16µM*
